Laboratory results taken from PubChem BioAssay (NCI).
Compounds without any hit were thinned out: in the full panel of roughly 83,000, 20% have a hit.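 For each line, cells grew in 96-well plates with the test compound present at a single concentration for 48 hours.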 A number with no mark means an inactive call. The source made the active and inactive calls. How the source made its calls: active means growth percent below 10; inactive means the rest.

Tested on: SK-MEL-2 melanoma
Assay: NCI-60 one-dose screen, 48 h (100 = growth as untreated, 0 = no growth, -100 = all killed)
Details: 10 µM unless noted

Point of comparison: `CN(C)c1ccc(-c2c(NC(C)(C)C)nc3c(OCCc4ccccc4)cccn23)cc1`, growth 25.3%. Against it:
- c1ccc(CNc2ncnc3ccc(-c4cnc5[nH]ncc5c4)cc23)cc1 — higher, 81.6%
- O=C(CCN1C(=O)/C(=C/c2ccccc2)SC1=S)N1CCOCC1 — higher, 112%
- OC1CCN(CCCOc2c3ccccc3nc3c2oc2ccc(Cl)cc23)CC1 — lower, 14%
- CN1C(=S)N(C)C2C1NN=C1SC(c3ccccc3)=CC(=O)N12 (centres undefined) — higher, 95.2%
- O=C1Nc2ccc(Cl)cc2/C1=C/c1ccc(OCC(=O)c2ccc(Br)cc2)cc1 — higher, 113%
- CCN1C(=S)N(CC)C2C1N=C(SC)N2/N=C/C=C/c1ccccc1[N+](=O)[O-] (centres undefined) — higher, 123%
- NS(=O)(=O)c1cccc(Nc2nc(SCC(=O)c3ccc(Cl)cc3)nc3ccccc23)c1 — higher, 77.3%
- O=C(CN1C(=O)/C(=C/c2ccccc2)SC1=S)N1CCOCC1 — higher, 125%
- Nc1c(C(=O)Nc2ccc(Cl)cc2)sc2nc(-c3cnccn3)cc(-c3cccs3)c12 — higher, 85.4%
- COc1ccccc1C(=O)CSc1nc(Nc2ccc(S(N)(=O)=O)cc2)c2ccccc2n1 — higher, 98.1%
- Clc1ccc(Cc2nnc3sc(-c4cccnc4)nn23)cc1 — higher, 113%
- Cc1c(NC(=O)CSc2nc3sc4c(c3c(=O)n2-c2ccc(Cl)cc2)CCCC4)c(=O)n(-c2ccccc2)n1C — higher, 110%
- CCOC(=O)c1c(Nc2ccccc2)nn2c(N)c(C#N)c(-c3ccc(OC)cc3)nc12 — higher, 89.2%
- N=C1CC(=O)NN1C(=O)CSc1nc2sc3c(c2c(=O)n1-c1ccc(Cl)cc1)CCCC3 — higher, 128%
- Clc1ccc2c(NCCCn3ccnc3)c3oc4ccc(Cl)cc4c3nc2c1 — higher, 113%
- CCN1C(=S)N(CC)C2C1NN=C1SC(c3ccccc3)=CC(=O)N12 (centres undefined) — higher, 98.2%
- COc1ccc(COc2ccc(/C=C3/C(=O)Nc4cc(Cl)ccc43)cc2)cc1 — higher, 114%
- COc1ccc(N/N=C/c2c(-c3ccc(S(C)(=O)=O)cc3)nc3ccccn23)cc1 — higher, 53.8%
- O=C(CSc1nc2sc3c(c2c(=O)n1-c1ccc(Cl)cc1)CCCC3)N/N=C/c1ccc(F)cc1 — higher, 136%
- CC(C)NC(=O)c1cc(-c2ccc(NC(=O)Nc3ccc(N4CCOCC4)c(C(F)(F)F)c3)cc2)nc2cccnc12 — higher, 75.5%
- O=C(CCN1C(=O)/C(=C/c2ccccc2F)SC1=S)N1CCOCC1 — higher, 113%
- O=C1Nc2cc(Cl)ccc2/C1=C\c1ccc(OCc2ccc([N+](=O)[O-])cc2)cc1 — higher, 101%
- CCN(CC)c1ccc(C=O)c(OCc2cn(CC(=O)Nc3ccc(Cl)cc3)nn2)c1 — higher, 89.7%
- CCCC(=O)NC(c1ccc2c(c1)OC(F)(F)O2)c1cc(C)c2cccnc2c1O (centres undefined) — higher, 40.2%
- COc1cc(OC)c(C2SCC(=O)N2Nc2ncnc3ccccc23)cc1OC (centres undefined) — higher, 123%
- COc1cc2cc(Oc3ccc(NC(=O)c4cccc(C(F)(F)F)c4)cc3)c(C)nc2cc1OCCN1CCCCC1 — higher, 74%

With `CN1C(=O)N(c2ccccc2)C2N=C(N/N=C/c3ccccc3)SC21` (centres undefined) the growth was -3.76% (active).
For `C[C@@H](Nc1c(C#N)cnc2ccc(-c3cnc(N)nc3)cc12)c1ccccc1`, the growth was -42.5% (active).
In the case of `CC(=O)Oc1ccccc1C(=O)Nc1cc(C(C)C)ccc1C`, the growth is reported as -22.9% (active).
With `C[C@@H]1CN(c2ccc3ncc(C#Cc4cncc(C(=O)Nc5ccc(CN6CCN(C)CC6)c(C(F)(F)F)c5)c4)n3n2)C[C@H](C)O1` the growth was -89.7% (active).
`CN(C)CCCOc1c2ccc(Cl)cc2nc2c1oc1ccccc12` was tested, and the growth was -87.6% (active).
With `C#C[C@]1(O)CC[C@H]2[C@@H]3CC=C4c5sc(Nc6ccc(Cl)cn6)nc5CC[C@]4(C)[C@H]3CC[C@@]21C` the growth was -13.4% (active).
In the case of `Cc1ccc(C(=O)Nc2cccc(C(F)(F)F)c2)cc1Nc1nc(-c2cnccn2)nc2c1cnn2C`, the growth is reported as -4.36% (active).
